Bioassay records (PubChem)
This is a sample that favours compounds with a hit; in the whole collection about 12% have one here.
CHOP inhibitor: CHOP inhibition in unfolded protein response. CHO-K1 CHOP-promoter luciferase, tunicamycin-induced, 15-18 h. inhibition, % at 10 µM. 3.8% of 220,000 active;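 active = compounds that reduced the stress-induced luciferase reporter signal by more than about 70% of percent inhibition, limit read from the data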;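 also: 0% = tunicamycin plus vehicle and 100% = wells without tunicamycin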
WT yeast gro inh: growth inhibition of WT yeast, mitochondrial fusion screen; 2.1% of 190,000 active; inhibition, % at 10 µM; AID 1362; mitochondrial fusion phenotypic screen, WT strain; in the data active = inhibition above about 58%; tested in S. cerevisiae
Arbovirus inh: arbovirus infection inhibition | arbovirus infection cell-based antiviral screen | inhibition, % at 10 µM | 0.37% of 200,000 active | AID 1251; in the data active = inhibition above about 30%
Lmaj promast: Leishmania major promastigote growth inhibition; Leishmania major promastigotes, resazurin fluorescence viability; inhibition, % at 10 µM; 9% of 200,000 active; AID 1063; in the data active = inhibition above about 50%;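 also: promastigotes grown with compound for 44 hours at 28 °C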
CHOP inh conf: confirmation of CHOP induction inhibitors | shares compounds with CHOP inhibitor | CHO-CHOP promoter luciferase reporter, tunicamycin-induced, luminescence | inhibition, % at 10 µM | 45% of 2,100 active;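 active = mean of three repeat readings of reporter signal inhibition above a set limit, cut at about 70% in these data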;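 also: 0% = tunicamycin plus vehicle and 100% = wells lacking tunicamycin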
* marks the source's active call; other numbers are inactive results.

`CCOc1ccc(NC(=O)c2ccccc2NC(=O)CN(C)CC(=O)Nc2ccc(C)cc2)cc1` gave CHOP inhibitor 107.0*, WT yeast gro inh -4.6, Arbovirus inh 0.0, Lmaj promast 12.2 and CHOP inh conf 53.4.
`CCOc1cc(/C=C\[N+](=O)[O-])ccc1OCC(=O)Nc1ccccc1C` gave CHOP inhibitor 107.8*, WT yeast gro inh -8.0, Arbovirus inh -36.8, Lmaj promast 71.2* and CHOP inh conf 136.2*.
Cc1cc(O)c(NC(=S)NC(=O)c2ccc(-c3ccc(Cl)cc3)o2)cc1C was read as CHOP inhibitor 105.2*, WT yeast gro inh 76.9*, Arbovirus inh -43.8, Lmaj promast -12.6 and CHOP inh conf 113.4*.
`COC(=O)c1ccc2c(c1)C(C)(C)C(/C=C/c1ccccc1O)=[N+]2C` gave CHOP inhibitor 108.4*, WT yeast gro inh 6.5, Arbovirus inh -31.6, Lmaj promast 100.6* and CHOP inh conf 120.3*.
Screening O=C(O)CC1CCS(=O)(=O)C1 (centres undefined) returned CHOP inhibitor -1.2, WT yeast gro inh 14.6, Arbovirus inh 5.2 and Lmaj promast -1.1.
Cc1onc(-c2c(F)cccc2Cl)c1C(=O)ONC(=O)c1ccccc1 was read as CHOP inhibitor 5.5.
`O=C(/C=C\c1ccco1)Nc1nc(-c2ccccc2)cs1` gave CHOP inhibitor 9.2, WT yeast gro inh 21.3, Arbovirus inh 9.0 and Lmaj promast 11.9.
Cc1ccc(S(=O)(=O)N2CCCC(C(=O)NCCCN3CCCCC3C)C2)cc1 (centres undefined) was read as CHOP inhibitor 6.7, WT yeast gro inh 1.2, Arbovirus inh 5.5 and Lmaj promast 18.7.
Screening COC/C=C/C1=CC2=CC(=O)C(C)(OC(=O)C3CCCC3)C(=O)C2=CO1 (centres undefined) returned CHOP inhibitor 99.1* and CHOP inh conf 9.2.
Oc1cccc(C=NCc2ccccc2)c1O was read as CHOP inhibitor 16.0, WT yeast gro inh 16.1, Arbovirus inh 3.9 and Lmaj promast -5.7.
O=C(O)CCCn1cc(NC(=O)c2c(F)cccc2F)cn1 was read as CHOP inhibitor -2.2, WT yeast gro inh 22.8, Arbovirus inh 1.9 and Lmaj promast 0.4.
`CCN(CC)CCNCc1cc(Br)ccc1OCC(=O)NCc1ccccc1` gave CHOP inhibitor 1.2, WT yeast gro inh 0.8, Arbovirus inh -2.5 and Lmaj promast 13.1.
`COc1cc(/C=C2\SC(=S)N(NC(=O)c3cccnc3)C2=O)ccc1O` gave CHOP inhibitor 16.5.
For CCCCCNC(=O)C(C#N)c1nc2ccccc2nc1N1CC(C)OC(C)C1 (centres undefined) the results were Lmaj promast -5.9.
Screening NC(=O)Nc1ccc(Nc2ccccc2)cc1 returned CHOP inhibitor -9.5.
`CC(C(Sc1ccccc1N)c1ccccc1)[N+](=O)[O-]` (centres undefined) gave CHOP inhibitor 105.5* and CHOP inh conf 18.1.
`Cc1cc(Cl)c(S(=O)(=O)N2CCN(c3cccc(C)c3C)CC2)cc1OCC(N)=O` gave CHOP inhibitor 107.1*, WT yeast gro inh 23.8, Arbovirus inh 10.0, Lmaj promast 95.5* and CHOP inh conf 69.5.
O=C(ON=C1CCN(S(=O)(=O)c2ccccc2)CC1)c1ccc(F)cc1 was read as CHOP inhibitor 13.8, WT yeast gro inh 9.4, Arbovirus inh 11.2 and Lmaj promast -6.2.
Screening COc1ccc([C@H]2Oc3cc(O)cc(O)c3C(=O)C2[C@@H]2C(=O)c3c(O)cc(O)cc3O[C@@H]2c2ccc(OC)cc2)cc1 (some centres undefined) returned CHOP inhibitor 105.0* and CHOP inh conf 110.8*.
Screening Nc1nc(SCC(=O)Nc2ncc(C(F)(F)F)cc2Cl)n[nH]1 returned CHOP inhibitor 20.1, WT yeast gro inh 1.5, Arbovirus inh 4.5 and Lmaj promast -6.6.
CCOC(=O)C1CCN(Cc2ccccc2C(F)(F)F)CC1 was read as CHOP inhibitor 27.2, WT yeast gro inh -5.4, Arbovirus inh -2.4 and Lmaj promast -5.1.
For O=C(NCc1ccccc1Cl)C1CCC(CNc2nc(=S)[nH]c3ccccc23)CC1 (centres undefined) the results were CHOP inhibitor 98.1*, WT yeast gro inh 7.1, Arbovirus inh 4.0, Lmaj promast 4.1 and CHOP inh conf 15.7.
`Cc1cccc(N=Nc2c(N)n[nH]c2-c2ccc(Cl)cc2)c1` gave CHOP inhibitor 109.2*, WT yeast gro inh -55.9, Arbovirus inh 10.6, Lmaj promast 5.0 and CHOP inh conf 107.8*.
`Clc1ccc(-c2csc(N/N=C/c3cccnc3)n2)c(Cl)c1` gave CHOP inhibitor 98.0*, WT yeast gro inh 9.0, Arbovirus inh 5.2, Lmaj promast -2.3 and CHOP inh conf 87.2*.
Screening COc1ccc(C(=O)NC(=O)Nc2cc(C)ccn2)cc1 returned CHOP inhibitor 105.0*, WT yeast gro inh 6.4, Arbovirus inh -11.9, Lmaj promast 6.0 and CHOP inh conf 102.6*.
`CC(C)COc1ccc(C(=O)Nc2ccc(NC(=O)c3ccco3)c(Cl)c2)cc1` gave CHOP inhibitor 100.9*, WT yeast gro inh 5.3, Arbovirus inh -15.1, Lmaj promast -1.3 and CHOP inh conf 68.6.
`Cn1c(SCC(=O)O)nnc1-c1ccc2ncccc2c1` gave CHOP inhibitor -10.8.
Screening Cc1ccc(NC(=O)c2ccc(Nc3c([N+](=O)[O-])cc([N+](=O)[O-])cc3[N+](=O)[O-])cc2)cc1 returned CHOP inhibitor 104.2*, WT yeast gro inh 59.8*, Arbovirus inh -27.7, Lmaj promast 100.4* and CHOP inh conf 108.1*.
O=C(Nc1ccc(Oc2ccccc2)cc1)C1CCN(c2c3c(nc4ncnn24)CCC3)CC1 was read as CHOP inhibitor 104.3*, WT yeast gro inh 9.1, Arbovirus inh -14.5, Lmaj promast 7.2 and CHOP inh conf 92.1*.
CC1=CC(C)(C)N2C(=O)C3(SCC(=O)N3c3ccc(F)cc3)c3cc(C)cc1c32 (centres undefined) was read as CHOP inhibitor 107.5*, WT yeast gro inh 29.5, Arbovirus inh 6.2, Lmaj promast 92.2* and CHOP inh conf 111.7*.
Screening CCOC(=O)C1=C(Cc2ccc(Cl)cc2)C(=O)c2ccccc2C1=O returned CHOP inhibitor 106.9*, WT yeast gro inh 14.3, Arbovirus inh -30.4, Lmaj promast 91.2* and CHOP inh conf 44.9.
For CCN(Cc1ccccc1)S(=O)(=O)c1ccc(C(=O)N2CCN(c3nc4ccccc4s3)CC2)cc1 the results were CHOP inhibitor 50.2, WT yeast gro inh -5.2, Arbovirus inh 3.9 and Lmaj promast 17.8.
Screening CC(Nc1nc(-c2ccc3c(c2)NC(=O)CO3)cs1)c1ccccc1 (centres undefined) returned CHOP inhibitor 7.8, WT yeast gro inh 37.3, Arbovirus inh -18.4 and Lmaj promast 45.5.
Screening O=C(O)CNC(=O)C12CC3CC(CC(Cl)(C3)C1)C2 returned CHOP inhibitor -19.8, WT yeast gro inh -1.6, Arbovirus inh 3.1 and Lmaj promast 0.2.
Screening Cc1c(S(=O)(=O)N2CCN(c3ccccc3)CC2)c(=O)n(C)c(=O)n1C returned CHOP inhibitor 4.1.
S=C(Nc1ccccc1)Nc1cccc(Br)c1 was read as CHOP inhibitor 40.0, WT yeast gro inh 22.2, Arbovirus inh 19.7 and Lmaj promast 13.7.
